How the values were obtained:
[1] = target: Tyrosine-protein kinase receptor UFO (Homo sapiens) (UniProt P30530); settings: at 1 µM
[2] = target: Tyrosine-protein kinase Blk (Homo sapiens) (UniProt P51451); settings: at 0.1 µM
[3] = target: Tyrosine-protein kinase Blk (Homo sapiens) (UniProt P51451); settings: at 1 µM
[4] = target: T1, Cytoplasmic tyrosine-protein kinase BMX (Homo sapiens) (UniProt P51813); settings: at 0.1 µM
T1 sequence (whole entry): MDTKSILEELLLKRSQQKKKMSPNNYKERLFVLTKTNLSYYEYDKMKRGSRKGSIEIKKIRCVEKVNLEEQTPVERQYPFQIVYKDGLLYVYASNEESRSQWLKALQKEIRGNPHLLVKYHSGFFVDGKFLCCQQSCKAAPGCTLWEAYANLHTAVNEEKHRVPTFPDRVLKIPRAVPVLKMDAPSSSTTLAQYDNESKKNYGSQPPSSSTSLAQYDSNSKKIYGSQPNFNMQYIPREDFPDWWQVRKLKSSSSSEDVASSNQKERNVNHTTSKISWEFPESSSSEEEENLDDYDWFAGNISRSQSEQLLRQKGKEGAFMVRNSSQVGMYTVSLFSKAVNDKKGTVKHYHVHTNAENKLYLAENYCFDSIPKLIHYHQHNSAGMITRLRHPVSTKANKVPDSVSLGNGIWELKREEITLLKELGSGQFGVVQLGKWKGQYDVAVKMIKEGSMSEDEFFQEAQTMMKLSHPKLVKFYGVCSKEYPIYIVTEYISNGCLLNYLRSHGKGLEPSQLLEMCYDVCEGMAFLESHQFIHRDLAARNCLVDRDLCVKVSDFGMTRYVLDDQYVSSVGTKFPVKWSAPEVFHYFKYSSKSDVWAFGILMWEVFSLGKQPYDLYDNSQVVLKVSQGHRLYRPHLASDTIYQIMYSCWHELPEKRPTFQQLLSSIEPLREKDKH

[5] = target: T1, Cytoplasmic tyrosine-protein kinase BMX (Homo sapiens); settings: at 1 µM
[6] = target: Protein-tyrosine kinase 6 (Homo sapiens) (UniProt Q13882); settings: at 0.1 µM
[7] = target: Protein-tyrosine kinase 6 (Homo sapiens) (UniProt Q13882); settings: at 1 µM
[8] = target: Tyrosine-protein kinase BTK (Homo sapiens) (UniProt Q06187); settings: at 0.1 µM
[9] = target: Tyrosine-protein kinase BTK (Homo sapiens) (UniProt Q06187); settings: at 1 µM
[10] = target: Tyrosine-protein kinase CSK (Homo sapiens) (UniProt P41240); settings: at 0.1 µM;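 further: value given is the averaged percent inhibition of CSK kinase activity, from the GSK PKIS kinase inhibitor set screening panel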
Chain of Tyrosine-protein kinase CSK (Homo sapiens) (P41240 2-450 limits assumed): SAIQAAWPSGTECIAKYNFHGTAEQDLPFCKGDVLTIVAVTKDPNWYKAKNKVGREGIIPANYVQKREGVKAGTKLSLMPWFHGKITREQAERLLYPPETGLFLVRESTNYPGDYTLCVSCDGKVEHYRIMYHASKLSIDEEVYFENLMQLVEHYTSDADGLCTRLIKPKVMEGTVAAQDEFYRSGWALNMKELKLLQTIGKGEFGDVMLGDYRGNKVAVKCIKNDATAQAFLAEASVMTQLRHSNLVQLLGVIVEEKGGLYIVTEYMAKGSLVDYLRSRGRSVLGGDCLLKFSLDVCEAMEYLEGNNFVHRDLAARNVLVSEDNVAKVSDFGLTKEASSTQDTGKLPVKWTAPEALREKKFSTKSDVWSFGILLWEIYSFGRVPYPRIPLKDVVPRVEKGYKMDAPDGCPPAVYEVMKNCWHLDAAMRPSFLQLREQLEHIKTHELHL

Chain of Protein-tyrosine kinase 6 (Homo sapiens) (Q13882 whole entry, looked up): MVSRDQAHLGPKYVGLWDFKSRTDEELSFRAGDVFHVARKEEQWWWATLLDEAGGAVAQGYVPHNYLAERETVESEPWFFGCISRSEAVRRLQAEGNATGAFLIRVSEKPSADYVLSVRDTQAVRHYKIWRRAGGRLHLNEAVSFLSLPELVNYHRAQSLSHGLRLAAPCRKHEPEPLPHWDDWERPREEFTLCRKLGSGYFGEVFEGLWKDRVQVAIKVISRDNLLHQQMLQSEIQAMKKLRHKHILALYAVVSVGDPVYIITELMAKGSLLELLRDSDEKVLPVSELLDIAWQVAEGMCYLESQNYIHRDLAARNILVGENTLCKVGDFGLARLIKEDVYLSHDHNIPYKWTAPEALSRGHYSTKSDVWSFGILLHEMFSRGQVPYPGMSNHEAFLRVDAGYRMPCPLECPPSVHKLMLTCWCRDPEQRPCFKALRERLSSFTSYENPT
Chain of Tyrosine-protein kinase Blk (Homo sapiens) (P51451 2-505 limits assumed): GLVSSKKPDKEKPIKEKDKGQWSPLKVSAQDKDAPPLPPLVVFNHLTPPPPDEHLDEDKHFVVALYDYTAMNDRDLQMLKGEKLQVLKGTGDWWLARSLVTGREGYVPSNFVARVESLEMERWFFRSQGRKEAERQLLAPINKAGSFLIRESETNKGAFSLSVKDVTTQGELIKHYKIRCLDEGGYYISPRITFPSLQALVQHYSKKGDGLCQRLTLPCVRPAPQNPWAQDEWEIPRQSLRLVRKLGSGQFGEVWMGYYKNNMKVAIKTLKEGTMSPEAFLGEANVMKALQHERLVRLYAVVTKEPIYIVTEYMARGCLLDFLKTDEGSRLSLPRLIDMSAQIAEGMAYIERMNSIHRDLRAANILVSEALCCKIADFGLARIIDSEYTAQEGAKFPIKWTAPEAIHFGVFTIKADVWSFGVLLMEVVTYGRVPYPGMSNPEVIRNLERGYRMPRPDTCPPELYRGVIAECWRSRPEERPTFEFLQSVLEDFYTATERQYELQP
Chain of Tyrosine-protein kinase BTK (Homo sapiens) (Q06187 whole entry): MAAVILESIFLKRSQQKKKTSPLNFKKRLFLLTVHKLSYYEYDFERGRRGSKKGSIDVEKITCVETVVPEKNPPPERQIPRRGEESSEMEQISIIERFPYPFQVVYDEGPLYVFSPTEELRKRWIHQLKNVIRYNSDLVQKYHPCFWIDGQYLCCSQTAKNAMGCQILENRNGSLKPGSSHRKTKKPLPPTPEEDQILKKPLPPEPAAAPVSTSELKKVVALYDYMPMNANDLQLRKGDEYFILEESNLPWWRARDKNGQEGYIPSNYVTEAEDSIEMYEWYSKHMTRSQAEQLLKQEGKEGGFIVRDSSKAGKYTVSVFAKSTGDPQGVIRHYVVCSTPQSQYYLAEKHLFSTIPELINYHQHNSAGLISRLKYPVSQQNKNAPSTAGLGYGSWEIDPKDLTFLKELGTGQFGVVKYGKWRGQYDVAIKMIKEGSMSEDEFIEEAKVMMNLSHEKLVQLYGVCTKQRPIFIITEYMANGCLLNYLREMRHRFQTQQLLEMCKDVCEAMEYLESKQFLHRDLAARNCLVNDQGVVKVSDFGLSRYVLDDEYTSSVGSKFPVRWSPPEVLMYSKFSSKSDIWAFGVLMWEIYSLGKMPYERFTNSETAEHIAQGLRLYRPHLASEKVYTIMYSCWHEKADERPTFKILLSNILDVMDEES
Chain of Tyrosine-protein kinase receptor UFO (Homo sapiens) (P30530 whole entry): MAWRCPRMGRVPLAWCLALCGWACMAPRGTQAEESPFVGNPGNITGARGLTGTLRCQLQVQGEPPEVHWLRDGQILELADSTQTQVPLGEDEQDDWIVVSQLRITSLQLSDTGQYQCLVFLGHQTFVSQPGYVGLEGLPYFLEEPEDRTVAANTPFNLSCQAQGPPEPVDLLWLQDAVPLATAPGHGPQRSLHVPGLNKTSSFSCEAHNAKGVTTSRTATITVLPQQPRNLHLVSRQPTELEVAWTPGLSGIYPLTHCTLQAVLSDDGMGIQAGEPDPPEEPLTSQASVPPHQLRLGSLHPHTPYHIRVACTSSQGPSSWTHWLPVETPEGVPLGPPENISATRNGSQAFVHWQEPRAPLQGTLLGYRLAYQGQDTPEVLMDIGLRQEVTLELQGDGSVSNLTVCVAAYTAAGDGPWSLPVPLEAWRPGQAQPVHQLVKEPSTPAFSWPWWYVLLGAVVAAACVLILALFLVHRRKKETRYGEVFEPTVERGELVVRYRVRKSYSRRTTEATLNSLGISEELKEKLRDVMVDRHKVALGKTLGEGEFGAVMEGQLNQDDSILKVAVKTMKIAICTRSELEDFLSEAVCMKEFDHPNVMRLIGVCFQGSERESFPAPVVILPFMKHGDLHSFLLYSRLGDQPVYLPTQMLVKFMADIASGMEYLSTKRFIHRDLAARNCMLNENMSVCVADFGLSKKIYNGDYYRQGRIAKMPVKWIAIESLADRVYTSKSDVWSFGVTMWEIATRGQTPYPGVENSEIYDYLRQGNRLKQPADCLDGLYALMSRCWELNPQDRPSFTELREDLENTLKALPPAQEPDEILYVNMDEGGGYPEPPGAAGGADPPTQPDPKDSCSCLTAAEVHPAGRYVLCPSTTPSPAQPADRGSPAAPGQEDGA

SMILES	inhibition [1] [%]	inhibition [2] [%]	inhibition [3] [%]	inhibition [4] [%]	inhibition [5] [%]	inhibition [6] [%]	inhibition [7] [%]	inhibition [8] [%]	inhibition [9] [%]	inhibition [10] [%]
O=C(O[C@H]1CN[C@H](C#Cc2cc3ncnc(Nc4ccc(Cc5ccccc5)cc4)c3s2)C1)N1CCOCC1	-7.04	5.97	48.5	1.38	4.65	-0.08	18.2	-0.44	1.44	-1.2
Nc1nc(-c2ccc(F)cc2)c(-c2ccc3ncccc3n2)s1	-3.07	4.2	12.1	-2.65	6.23	7.59	20.6	0.27	0.99	5.94
CN1CCC(n2cnc(-c3ccc(F)cc3)c2-c2ccnc(N)n2)CC1	0.24	1.67	6.71	3.52	4.58	3.49	8.09	0.47	0.93	7.73
COc1cc(N2CCN(C(C)C)CC2)ccc1Nc1nc(Nc2ccc(F)cc2C(N)=O)c2cc[nH]c2n1	42.4	1.9	3.73	1.88	5.02	4.84	31.2	-0.63	-0.07	1.42
COc1cc2ncn(-c3cc(OCc4ccccc4C(F)(F)F)c(C(=O)N(C)C)s3)c2cc1OC	1.68	0.87	7.34	3.03	3.07	-0.28	-0.8	-1.28	-0.85	-1.4
CCNC(=O)O[C@H]1CN[C@H](C#Cc2cc3ncnc(Nc4ccc(OCc5cccc(F)c5)c(Cl)c4)c3s2)C1	-3.57	2.3	2.43	-0.06	2.73	3.17	5.56	1.15	1.29	5.58
Clc1ccc(-c2nn3ncccc3c2-c2ccnc(Nc3ccccc3)n2)cc1	-0.77	3.97	15	-0.61	13.9	7.5	40.2	0.8	2.63	0.47
CCCN(CCS(C)(=O)=O)Cc1ccc(-c2ccc3ncnc(Nc4ccc(OCc5cccc(F)c5)c(Cl)c4)c3c2)o1	-0.23	1.35	4	0.94	3.89	4.08	7.54	-0.01	0.03	1.98
CN1CCC(n2cnc(-c3ccc(F)cc3)c2-c2ccnc(Nc3ccccc3)n2)CC1	-1.45	2.74	7.18	6.66	5.4	2.56	13.2	-0.86	1.25	5.97
COc1cccc(-n2ncc3c(N/N=C/c4ccc(F)cc4)ncnc32)c1	-3.79	4.91	18.2	-0.31	13	4.36	5.54	1.48	1.13	3.3
CC(=O)NCc1cccc(C#Cc2cncnc2Nc2ccc(OCc3cccc(F)c3)c(Cl)c2)c1	0.14	-0.03	0.29	2.32	0.07	0.12	3.96	-1.42	-0.78	-0.86
CS(=O)(=O)CCNCc1ccc(-c2ccc3ncnc(Nc4ccc(OCc5ccccc5)c(C(F)(F)F)c4)c3c2)o1	-6.09	3.53	4.36	2.52	1.86	3.06	3.52	1.47	1.16	0.54
COc1ccc2[nH]c3c4[nH]c5ccc(OC)cc5c4c4c(c3c2c1)C(=O)NC4=O	40	6.14	36.5	-2.69	16.6	6.37	19.6	0.07	8.32	4.3
CNC(=O)c1cc(-c2ccc(F)cc2)cc(-c2ccc(S(=O)(=O)N3CCCC3)cc2)c1N	-4.04	2.16	2.11	2.06	2.39	1.87	1.57	-1.58	-0.59	-0.99
CS(=O)(=O)CCNCc1coc(-c2ccc3ncnc(Nc4ccc(OCc5ccccc5)cc4)c3c2)c1	0.06	2.9	11.5	4.64	6.49	-1.1	10.9	-0.04	2.66	0.42
Cc1cccc(Nc2ncc(-c3ccccc3)o2)c1	-3.9	3.13	6.39	4.13	6.25	2.06	0.15	0.69	1.31	1.12
CCn1c(-c2nonc2N)nc2c(C#CC(C)(C)O)ncc(OC3CCNCC3)c21	-4.23	2.38	3.31	3.84	7.52	1.28	1.62	0.17	0.56	3.49
CC1=C(C(=O)Nc2cc(Cl)c3[nH]ncc3c2)C(c2ccc(C(F)(F)F)cc2)CC(=O)N1 (stereo not given)	-2.18	4.37	33.2	0.59	4.11	5.88	10.3	-0.51	0.33	4.43
COc1ccc(-c2oc3ncnc(N)c3c2-c2ccc(NC(=O)Nc3cc(C(F)(F)F)ccc3F)cc2)cc1	82.1	5.14	41.2	8.1	59.5	3.11	25.4	1.43	13.3	10.9

Reference: ChEMBL document CHEMBL1961873, “Compounds: GSK PKIS; Assays: Nanosyn kinase panel” (2012)
